Experimental data as given in PubChem BioAssay (Tox21).
Results filed as inconclusive are left out. Active and inactive are the calls of the source. Unless noted, the call rests on the fitted dose curve; in most records, active means well fitted curve in the direction sought with a large enough effect in the repeat runs; inconclusive means weak or mixed curves; inactive means no such curve, though single readings can be large; an effect the other way counts as inactive or inconclusive.

Legend:
[1] = qHTS assay to identify small molecule antagonists of the retinoid acid receptor (RAR) signaling pathway - cell viability counter screen (AID 1159551); further: on the % scale 0 is the no-effect control and ±100 the full control effect; nearly all actives have a fitted effect of over 35% in size
Procedure, shortened: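 Retinol-stimulated (1 uM final) C3RL4 cells, compound 6 h, 37 C; readout CellTiter-Glo luminescence (ATP) after 30 min RT incubation.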

[2] = qHTS assay to identify small molecule agonists of the retinoic acid receptor (RAR) signaling pathway (AID 1159553); further: on the % scale 0 is the no-effect control and ±100 the full control effect
Procedure, shortened: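 Reporter readout comes from luciferase under RARE control in C3RL4 cells; compound exposure lasts 6 hr at 37 C in 5% CO2, and luminescence is recorded following a 30 min room-temperature incubation with reagent.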

[3] = qHTS assay to identify small molecule antagonists of the estrogen related receptor (ERR) signaling pathway from Tox21 library - cell viability counter screen (AID 1224834); further: on the % scale 0 is the no-effect control and ±100 the full control effect; nearly all actives have a fitted effect of over 30% in size
Procedure, shortened: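 After 17.5 h of compound exposure at 37 C, ERR cells are incubated with CellTiter-Fluor for 30 min and fluorescence intensity serves as the viability measure.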

[4] = molecular target: Luciferin 4-monooxygenase (Photinus pyralis) (UniProt P08659); assay: qHTS assay to identify small molecule inhibitors of firefly luciferase (AID 1224835); further: nearly all actives have a fitted effect of over 25% in size; further: potency means the concentration at half of the fitted maximal effect; on activity change, negative = inhibition: series mostly up to about 120 µM; on the % scale 0 is the no-effect control and ±100 the full control effect
Chain of Luciferin 4-monooxygenase (Photinus pyralis) (P08659 whole entry, looked up): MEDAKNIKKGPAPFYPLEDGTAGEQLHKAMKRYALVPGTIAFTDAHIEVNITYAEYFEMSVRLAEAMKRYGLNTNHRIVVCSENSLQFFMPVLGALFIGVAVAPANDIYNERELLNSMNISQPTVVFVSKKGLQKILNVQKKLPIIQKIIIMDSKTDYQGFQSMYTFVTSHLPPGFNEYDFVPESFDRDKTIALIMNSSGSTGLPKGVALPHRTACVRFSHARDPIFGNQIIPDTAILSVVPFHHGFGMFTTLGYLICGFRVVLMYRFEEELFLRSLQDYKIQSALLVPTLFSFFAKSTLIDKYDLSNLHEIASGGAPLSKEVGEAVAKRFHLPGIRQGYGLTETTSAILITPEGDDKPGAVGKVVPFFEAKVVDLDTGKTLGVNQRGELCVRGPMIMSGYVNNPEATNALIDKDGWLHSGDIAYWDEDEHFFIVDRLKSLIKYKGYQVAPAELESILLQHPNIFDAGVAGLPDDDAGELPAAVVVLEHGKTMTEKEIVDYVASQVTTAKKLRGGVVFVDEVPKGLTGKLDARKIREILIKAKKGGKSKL
Procedure, shortened: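 Biochemical qHTS: compounds run as interplate titrations against purified firefly enzyme, with D-luciferin and ATP each at its KM concentration. Light output recorded by CCD imaging.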

[5] = qHTS assay to identify small molecule agonists of the constitutive androstane receptor (CAR) signaling pathway - cell viability counter screen (AID 1224836); further: series mostly up to about 92 µM; on the % scale 0 is the no-effect control and ±100 the full control effect; nearly all actives have a fitted effect of over 45% in size
Procedure, shortened: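 HepG2 cells stably carrying hCAR and a CYP2B6-2.2kb reporter were plated 4 h, then given compounds at 15 concentrations plus PK11195 (final 0.75 uM). After 23 h at 37 C, viability was read by CellTiter-Fluor fluorescence.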

[6] = qHTS assay to identify small molecule antagonists of the constitutive androstane receptor (CAR) signaling pathway - cell viability counter screen (AID 1224837); further: series mostly up to about 92 µM; on the % scale 0 is the no-effect control and ±100 the full control effect; nearly all actives have a fitted effect of over 45% in size
Procedure, shortened: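 Counter screen run in HepG2-CYP2B6-hCAR cells: 4 hr settle, compound titration (15 concentrations) with 50 nM CITCO, 23 hr at 37 C/5% CO2, CellTiter-Fluor fluorescence.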

[7] = molecular target: Nuclear receptor subfamily 1 group I member 3 (Homo sapiens) (UniProt Q14994); assay: qHTS assay to identify small molecule antagonists of the constitutive androstane receptor (CAR) signaling pathway (AID 1224838); further: on the % scale 0 is the no-effect control and ±100 the full control effect; nearly all actives have a fitted effect of over 40% in size
Chain of Nuclear receptor subfamily 1 group I member 3 (Homo sapiens) (Q14994 whole entry, looked up): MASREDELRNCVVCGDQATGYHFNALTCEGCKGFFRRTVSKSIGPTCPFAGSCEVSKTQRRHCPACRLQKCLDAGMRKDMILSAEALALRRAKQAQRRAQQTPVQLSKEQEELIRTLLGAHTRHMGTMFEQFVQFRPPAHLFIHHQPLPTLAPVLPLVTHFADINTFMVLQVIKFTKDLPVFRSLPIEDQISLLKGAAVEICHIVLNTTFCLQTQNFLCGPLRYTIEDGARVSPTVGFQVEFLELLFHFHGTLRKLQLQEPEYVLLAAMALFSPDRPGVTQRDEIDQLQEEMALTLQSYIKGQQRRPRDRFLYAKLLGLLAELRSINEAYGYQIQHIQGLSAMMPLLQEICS
Procedure, shortened: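 Cell line: HepG2 double-stable for hCAR and CYP2B6-2.2kb reporter. Agonist: CITCO, 50 nM final. Compounds: 15 concentrations, 24 h, 37 C. Detection: ONE-Glo luminescence.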

[8] = qHTS assay to identify small molecule antagonists of the estrogen related receptor signaling pathway with the pleiotropic PPARgamma coactivator (PGC) from Tox21 10K library - cell viability counter screen (AID 1224840; active means well fitted cell-killing curve with a large enough effect in the repeat runs, not every such curve was filed as active; further: on the % scale 0 is the no-effect control and ±100 the full control effect; nearly all actives have a fitted effect of over 40% in size)
Procedure, shortened: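 Following seeding of 2,000 PGC/ERR cells/well and 6 hours' incubation, test compounds were delivered in DMSO. The plates then sat 17.5 hours at 37 C before a fluorogenic live-cell protease reagent (CellTiter-Fluor) was read after 30 min.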

[9] = qHTS assay to identify small molecule agonists of the estrogen related receptor signaling pathway with the pleiotropic PPARgamma coactivator (PGC) from Tox21 10K library (AID 1224842); further: on the % scale 0 is the no-effect control and ±100 the full control effect; nearly all actives have a fitted effect of over 15% in size
Procedure, shortened: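 PGC/ERR reporter cell line, 2,000 cells per well, incubated 6 h at 37 C before 23 nL compound in DMSO was added. After 18 h at 37 C, One-Glo luminescence read following 30 min at room temperature.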

[10] = qHTS assay to identify small molecule agonists of the RXR signaling pathway - cell viability counter screen (AID 1159529);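 further: HEK 293T cells carrying an RXR-alpha UAS beta-lactamase reporter; series mostly up to about 77 µM; on the % scale 0 is the no-effect control and ±100 the full control effect; nearly all actives have a fitted effect of over 50% in size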
Procedure, shortened: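 RXR-alpha-UAS-bla HEK 293T cells in medium with 2% charcoal-stripped FBS were preincubated 5 hr, then exposed to compounds for 16 hr at 37 C. Viability was read as CellTiter-Glo luminescence after 30 min at room temperature.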

[11] = qHTS assay to identify small molecule antagonists of the estrogen related receptor signaling pathway with the pleiotropic PPARgamma coactivator (PGC) from Tox21 10K library (AID 1224841; call rule not given here; further: series mostly up to about 92 µM; on the % scale 0 is the no-effect control and ±100 the full control effect; actives are mostly falling curves and most rising ones were filed inactive; nearly all actives have a fitted effect of over 50% in size)
Procedure, shortened: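 qHTS antagonist format: PGC/ERR cells, 2k/well, compound in DMSO by pin transfer after 6 h attachment, 18 h treatment at 37 C, One-Glo luminescence read at 30 min.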

[12] = qHTS assay to identify small molecule antagonists of the retinoic acid receptor (RAR) signaling pathway (AID 1159552; further: on the % scale 0 is the no-effect control and ±100 the full control effect; nearly all actives have a fitted effect of over 50% in size)
Procedure, shortened: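 RARE-luc C3RL4 cells; cpds + 1 uM (final) retinol, 6 hr, 37 C/5% CO2; luciferase reagent, 30 min RT, luminescence readout. Inhibitors of retinol-driven signal scored.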

[13] = qHTS assay to identify small molecule antagonists of the estrogen related receptor (ERR) signaling pathway (AID 1224819; further: potency means the concentration at half of the fitted maximal effect; nearly all actives have a fitted effect of over 50% in size)
Procedure, shortened: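 Luminescence readout (One-Glo, 30 min, RT) of ERR cell line after 18 h compound exposure at 37 C; cells seeded 2,000/well, pre-incubated 6 h, compounds pinned from DMSO stocks.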

[14] = qHTS assay to identify small molecule agonists of the estrogen related receptor (ERR) signaling pathway (AID 1224820); further: on the % scale 0 is the no-effect control and ±100 the full control effect
Procedure, shortened: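 Quantitative HTS of the LOPAC library used NTP ERR reporter cells treated 18 h at 37 C. Signal is luminescence after One-Glo addition and a 30 min room-temperature incubation.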

[15] = qHTS assay to identify small molecule agonists of the estrogen related receptor signaling pathway with the pleiotropic PPARgamma coactivator (PGC) (AID 1224823); further: on the % scale 0 is the no-effect control and ±100 the full control effect
Procedure, shortened: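 Cell-based luciferase assay in the NTP-supplied PGC/ERR line, 2,000 cells/well; 18 h compound exposure at 37 C, luminescence after One-Glo.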

[16] = molecular target: Nuclear receptor subfamily 1 group I member 3 (Homo sapiens) (UniProt Q14994); assay: qHTS assay to identify small molecule agonists of the constitutive androstane receptor (CAR) signaling pathway (AID 1224839); further: nearly all actives have a fitted effect of over 15% in size; further: potency means the concentration at half of the fitted maximal effect
Procedure, shortened: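 HepG2 cells stably expressing hCAR and a CYP2B6-2.2kb luciferase reporter were treated with compounds at 15 concentrations plus 0.75 uM PK11195 (final) for 24 h at 37 C; luminescence was read after ONE-Glo addition.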

O=C(Cl)c1ccc(F)c(Cl)c1
inactive: outcome [1] | Potency [2] | Potency [3] | Potency [4] | Potency [5] | Potency [6] | Potency [7] | Potency [8] | Potency [9]

CC/C=C\CCO
inactive: Potency [10] | Potency [3] | Potency [4] | Potency [5] | Potency [6] | Potency [8] | Potency [11] | Potency [9]

CO[C@@H]1COCC[C@@H]1N[C@@H]1CC[C@@](C(=O)N2CCc3ncc(C(F)(F)F)cc3C2)(C(C)C)C1
inactive: Potency [10] | Potency [3] | Potency [4] | Potency [5] | Potency [6] | Potency [7] | Potency [8]

Cc1nc2sccn2c(=O)c1CCN1CCC(=C(c2ccc(F)cc2)c2ccc(F)cc2)CC1
inactive: outcome [1] | outcome [12] | Potency [2] | outcome [14] | outcome [15] | Potency [3] | Potency [4] | Potency [5] | Potency [6] | Potency [16] | Potency [8] | Potency [9]
active: Potency [13] 19.6 µM

CO[C@@H]1[C@@H](O[C@@H]2O[C@H](C)[C@@H](O[C@H]3C[C@@](C)(O)[C@@H](O)[C@H](C)O3)[C@H](N(C)C)[C@H]2O)[C@@H](CC=O)C[C@@H](C)[C@@H](O[C@@H]2CC[C@H](N(C)C)[C@@H](C)O2)/C=C/C=C/C[C@@H](C)OC(=O)C[C@H]1OC(C)=O
inactive: outcome [1] | outcome [12] | Potency [2] | Potency [3] | Potency [4] | Potency [5] | Potency [6] | Potency [7] | Potency [16] | Potency [8]

CC(C)CC(C)(C)C
active: Potency [16] 63.4 µM
inactive: outcome [1] | outcome [12] | Potency [2] | Potency [4] | Potency [5] | Potency [6] | Potency [8] | Potency [9]

CC(C)CCCCCCCOC(=O)c1ccc(C(=O)OCCCCCCCC(C)C)c(C(=O)OCCCCCCCC(C)C)c1
inactive: outcome [1] | Potency [3] | Potency [4] | Potency [5] | Potency [6] | Potency [7] | Potency [16] | Potency [8] | Potency [9]

CCn1nc(Cc2ccccc2)cc1C1CCN(C[C@H]2C[C@H](N(C)[C@@H](C(=O)O)C(C)C)C[C@@H]2c2cccc(F)c2)CC1
inactive: outcome [1] | outcome [12] | Potency [2] | Potency [4] | Potency [5] | Potency [7] | Potency [16] | Potency [8] | Potency [11] | Potency [9]

C=C[Si]1(C)O[Si](C)(C=C)O[Si](C)(C=C)O[Si](C)(C=C)O1 (stereo not drawn)
inactive: outcome [1] | outcome [12] | Potency [3] | Potency [4] | Potency [5] | Potency [6] | Potency [7] | Potency [16] | Potency [8]

CCCCCCOC(=O)c1ccccc1
active: Potency [4] 15.9 µM
inactive: outcome [1] | outcome [12] | Potency [2] | Potency [3] | Potency [5] | Potency [6] | Potency [7] | Potency [8] | Potency [9]

Cc1nc(C)c(C)nc1C
inactive: Potency [10] | Potency [3] | Potency [4] | Potency [5] | Potency [6] | Potency [7] | Potency [16] | Potency [8] | Potency [11] | Potency [9]

CCCCCCC/C=C/C=O
inactive: outcome [1] | Potency [2] | Potency [3] | Potency [5] | Potency [6] | Potency [16] | Potency [8]

Nc1ccc(F)cc1F
inactive: Potency [10] | Potency [3] | Potency [4] | Potency [5] | Potency [6] | Potency [7] | Potency [16] | Potency [8]

COC=O
inactive: activity change, negative = cytotoxicity [1] 0.256% [at 8.39 µM] | activity, negative = inhibition [12] -0.361% [at 8.39 µM] | activation [2] 3.97% [at 8.36 µM] | viability change, negative = cytotoxic [3] 0.652% [at 8.39 µM] | activity change, negative = inhibition [4] -0.731% [at 10.5 µM] | viability change, negative = cytotoxic [5] -8.98% [at 8.39 µM] | activity change, negative = cytotoxicity [6] -19.2% [at 8.39 µM] | activity, negative = inhibition [7] 0.829% [at 8.39 µM] | viability change, negative = cytotoxic [8] 0.435% [at 8.39 µM] | activity, negative = inhibition [11] 9.85% [at 8.39 µM] | activation [9] 3.43% [at 8.39 µM]

c1ccc(CN(Cc2ccccc2)Cc2ccccc2)cc1
inactive: outcome [12] | Potency [2] | Potency [3] | Potency [4] | Potency [5] | Potency [6] | Potency [16] | Potency [8]
